Test results as given in PubChem BioAssay (EPA / NIEHS).
Activity calls are given as the source filed them. How the source made its calls: active means hit-call score of the fitted dose curve at least 0.9, where 1 is the maximum; inactive means score below 0.9.

Experiments:
[1] = APR_HepG2_NuclearSize_24hr: Apredica 24-hour HepG2 Assay for Nuclear Size (AID 2282907); settings: high-content imaging, actives raise or lower the signal
In short: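 HepG2 cells exposed 24 h to compounds at 0.39–200 uM (0.5% DMSO), fixed, Hoechst 33342 stained and imaged at 20x; nuclear diameter measured by automated image analysis, fitted bidirectionally against DMSO controls.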

[2] = APR_HepG2_CellLoss_24hr: Apredica 24-hour HepG2 Assay for Cell Loss (AID 2282908); settings: high-content imaging;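 on AC50: fit in both directions so a hit may be cell loss or gain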
In short: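 HepG2 cells exposed 24 hr to 0.39–200 uM compound in duplicate at 0.5% v/v final DMSO. Cells fixed in 3.7% formaldehyde and Hoechst 33342-stained. Cell number came from nuclear imaging at 20x. Bidirectional fit versus DMSO.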

[3] = APR_HepG2_MicrotubuleCSK_24hr: Apredica 24-hour HepG2 Assay for Microtubule CSK Stabilty (AID 2282909); settings: HepG2 microtubule cytoskeleton imaging, actives raise or lower the signal
In short: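 HepG2 cells were treated 24 hr with compound at 0.39–200 uM in duplicate (0.5% DMSO final), then fixed and permeabilized. Alpha-tubulin immunofluorescence was imaged by high-content microscopy, with bidirectional fitting against DMSO and taxol as positive control.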

[4] = APR_HepG2_MitoticArrest_24hr: Apredica 24-hour HepG2 Assay for Mitotic Arrest (AID 2282910); settings: high-content imaging, actives raise or lower the signal
In short: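 Compounds are dosed onto HepG2 cells across ten concentrations up to 200 uM for 24 hr. Cells are then fixed in 3.7% formaldehyde, permeabilised, and labelled for phospho-histone H3 and nuclei; images are scored by cell cycle analysis and fitted bidirectionally relative to DMSO.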

[5] = APR_HepG2_MitoMembPot_24hr: Apredica 24-hour HepG2 Assay for Mitochondrial Membrane Potential (AID 2282911); settings: imaging, actives raise or lower the signal
In short: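 Human hepatoma HepG2 cultures received ten compound concentrations up to 200 uM for 24 hr. Membrane-potential dye signal, captured by automated fluorescence microscopy, was scored for gain or loss against DMSO controls.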

[6] = APR_HepG2_MitoMass_24hr: Apredica 24-hour HepG2 Assay for Mitochondrial Mass (AID 2282912); settings: high-content imaging, actives raise or lower the signal
In short: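 HepG2 cells exposed 24 hr to 0.39–200 uM compound, 0.5% v/v DMSO, in duplicate. Stained before fixation with 250 nM MitoTracker Red CMXRos for 30 min, then imaged at 20x with Hoechst nuclei. Fitted in both directions against DMSO.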

[7] = APR_HepG2_p53Act_24hr: Apredica 24-hour HepG2 Assay for p53 Activation (AID 2282913); settings: high-content imaging, actives raise or lower the signal;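 further: p53 protein immunofluorescence averaged per cell in HepG2 with Hoechst nuclei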
In short: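 Automated fluorescence imaging quantifies p53 immunostaining in HepG2 cells after a 24 hr exposure (0.39–200 uM, duplicate, 0.5% DMSO). Nuclei are located by Hoechst 33342 staining.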

[8] = APR_HepG2_CellCycleArrest_72hr: Apredica 72-hour HepG2 Assay for Cell Cycle Arrest (AID 2282914); settings: high-content imaging, actives raise or lower the signal
In short: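 Cell cycle arrest in HepG2 was scored from nuclear DNA content after 72 hr compound treatment (0.39–200 uM). Activity, either gain or loss, was fitted against the DMSO baseline.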

[9] = APR_HepG2_CellLoss_72hr: Apredica 72-hour HepG2 Assay for Cell Loss (AID 2282915); settings: high-content imaging
In short: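 Cell number comes from Hoechst 33342-labelled nuclei, imaged at 20x after 3.7% formaldehyde fixation. Dosing was 0.39–200 uM, ten concentrations in duplicate, 0.5% DMSO final, for 72 h. Bidirectional fit relative to DMSO baseline.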

[10] = APR_HepG2_P-H2AX_72hr: Apredica 72-hour HepG2 Assay for H2AX Phosphorylation (AID 2282916); settings: imaging, actives raise or lower the signal;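 further: phospho-histone H2A.x immunostain intensity per cell marking DNA damage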
In short: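 HepG2 cells treated 72 h at 0.39–200 uM, 0.5% DMSO final, duplicates. Formaldehyde-fixed, Triton-permeabilised, immunostained for phospho-H2A.x with Hoechst; fluorescence imaged at 20x, bidirectional fit versus DMSO.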

[11] = APR_HepG2_MitoMembPot_72hr: Apredica 72-hour HepG2 Assay for Mitochondrial Membrane Potential (AID 2282917); settings: imaging, actives raise or lower the signal
In short: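 Membrane potential read by MitoTracker Red CMXRos (250 nM, 30 min, pre-fixation) fluorescence imaging of HepG2 after 72 hr exposure. Ten concentrations, 0.39–200 uM, duplicate wells, 0.5% DMSO; fitted in both directions against DMSO baseline.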

[12] = APR_HepG2_MitoticArrest_72hr: Apredica 72-hour HepG2 Assay for Mitotic Arrest (AID 2282918); settings: high-content imaging, actives raise or lower the signal
In short: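 Mitotic arrest in HepG2 is scored from phospho-histone H3 staining after 72 hr dosing across 0.39–200 uM, with DMSO at 0.5% v/v. Nuclei are identified by Hoechst 33342 and fluorescence intensity is quantified per cell.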

[13] = APR_HepG2_MicrotubuleCSK_72hr: Apredica 72-hour HepG2 Assay for Microtubule CSK Stabilty (AID 2282919); settings: HepG2 microtubule cytoskeleton, high-content imaging, actives raise or lower the signal
In short: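 Read-out is tubulin fluorescence intensity from high-content imaging of HepG2 cells, with nuclei identified by Hoechst 33342. Treatment lasts 72 h at 0.39–200 uM, and curves are fitted bidirectionally against the DMSO negative control.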

[14] = APR_HepG2_P-H2AX_24hr: Apredica 24-hour HepG2 Assay for H2AX Phosphorylation (AID 2282920); settings: high-content imaging, actives raise or lower the signal
In short: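 Signal comes from a FITC-labeled secondary detecting phospho-histone H2A.x in fixed HepG2 cells, quantified by automated imaging at 20x. Dosing ran 24 hr across 0.39–200 uM with 0.5% v/v DMSO.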

[15] = APR_HepG2_StressKinase_72hr: Apredica 72-hour HepG2 Assay for Stress Kinase (AID 2282921); settings: HepG2 stress kinase (phospho-c-Jun) imaging, actives raise or lower the signal
In short: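 HepG2 cells treated 72 hr with 0.39–200 uM compound, 0.5% v/v DMSO, duplicate wells. After formaldehyde fixation and Triton permeabilization, stained with anti-phospho-c-Jun (1:500) and Cy3 secondary, imaged at 20x. Fitted in both directions against DMSO.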

[16] = APR_HepG2_StressKinase_24hr: Apredica 24-hour HepG2 Assay for Stress Kinase (AID 2282922); settings: HepG2 stress kinase (phospho-c-Jun) imaging, actives raise or lower the signal
In short: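 HepG2, 24 hr dosing, 0.39–200 uM in duplicate, 0.5% DMSO; formaldehyde fix (3.7%), 0.5% Triton X-100; anti-phospho-c-Jun + Cy3 secondary, Hoechst counterstain; ArrayScan imaging; bidirectional curve fit vs DMSO baseline.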

[17] = APR_HepG2_p53Act_72hr: Apredica 72-hour HepG2 Assay for p53 Activation (AID 2282923); settings: high-content imaging, actives raise or lower the signal;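 further: average cellular p53 protein immunofluorescence intensity in HepG2 cells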
In short: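 HepG2 cells exposed 72 h to 0.39–200 uM in 0.5% DMSO, duplicates. Fixed, permeabilized cells immunostained for p53 (Cy5) with Hoechst; imaged at 20x, fluorescence analyzed bidirectionally against DMSO.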

[18] = APR_HepG2_MitoMass_72hr: Apredica 72-hour HepG2 Assay for Mitochondrial Mass (AID 2282924); settings: high-content imaging, actives raise or lower the signal;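 further: MitoTracker Red CMXRos stain intensity per cell imaged as mitochondrial mass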
In short: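 HepG2, 72 hr cmpd, 10 conc 0.39–200 uM in dup, DMSO 0.5% v/v. MitoTracker Red CMXRos 250 nM 30 min pre-fix; formaldehyde 3.7% fix 30 min RT. HCS imaging, gain/loss fit vs DMSO.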

[19] = APR_HepG2_CellCycleArrest_24hr: Apredica 24-hour HepG2 Assay for Cell Cycle Arrest (AID 2282905); settings: imaging, actives raise or lower the signal;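 further: cell cycle arrest scored as ratio of 2N to 4N nuclear DNA content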
In short: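 Compounds at 0.39–200 uM (0.5% DMSO) for 24 h, then fixed and Hoechst 33342 stained. Cell-cycle analysis of nuclear DNA content by high-content imaging, fitted bidirectionally versus DMSO.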

Measured: AC50

CCCCCC(=O)O
not listed: [19]
inactive: all other assays above

Nc1ccc2c(c1)C(=O)c1ccccc1C2=O
active: [8] 16.1 µM | [9] 11.5 µM | [10] 16.2 µM | [12] 10.2 µM | [14] 21.2 µM | [17] 19.3 µM
not listed: [11]
inactive: all other assays above

CN[C@H]1CC[C@@H](c2ccc(Cl)c(Cl)c2)c2ccc(S(N)(=O)=O)cc21
active: [2] 15.1 µM | [9] 6.85 µM | [10] 100 µM | [12] 3.89 µM | [13] 12.1 µM | [14] 100 µM | [15] 123 µM
not listed: [11] | [19]
inactive: all other assays above

Nc1nc(N)c2nc(CNc3ccc(C(=O)N[C@@H](CCC(=O)O)C(=O)O)cc3)cnc2n1
not listed: [19]
inactive: all other assays above

CC(=O)OC/C=C(\C)CCC=C(C)C
not listed: [11] | [19]
inactive: all other assays above

COCCOCCOC
not listed: [11]
inactive: all other assays above

CCOC(=O)CCC(=O)OCC
not listed: [11]
inactive: all other assays above

Clc1cc(Cl)c(Cl)cc1Cl
not listed: [11]
inactive: all other assays above

CNCc1cc(F)ccc1Oc1ccc(Cl)c(Cl)c1
active: [1] 54.7 µM | [2] 101 µM | [4] 31.4 µM | [5] 109 µM | [6] 32.6 µM | [7] 52.4 µM | [9] 56.9 µM | [10] 59.5 µM | [12] 32.6 µM | [14] 74.4 µM | [17] 63 µM | [18] 178 µM
inactive: [19] | [3] | [8] | [13] | [15] | [16]
